# Laboratory results taken from PubChem BioAssay (NCATS).
# Records with an inconclusive call do not appear. Where a call stands in place of a potency, no number is given. Values without a mark were called inactive. The source made the active and inactive calls. Calls come from the whole dose curve; as a rule, active = well fitted cell-killing curve with a large enough effect; inconclusive = small, poorly fitted or top-dose-only effect; inactive = flat fitted curve, though single readings scatter.
# Experiment: qHTS of pediatric cancer cell lines to identify multiple opportunities for drug repurposing: Primary screen for U-2 OS cells (AID 1347096); note: nearly all actives have a fitted effect of over 50% in size
# Conditions: U-2 OS viability, CellTiter-Glo luminescence, 48 h; series mostly up to 46 µM
# Excerpt: Drug repurposing or repositioning has been offered as a strategy for drug development in oncology programs. This approach has special potential for childhood cancers and other rare or orphan diseases, where the expected return on new drug development has been a disincentive to pharmaceuticals.
# In this project we exploit the poly-pharmacology of drugs to discover new indications via phenotypic screening of a panel of 19 well-characterized cell lines derived from solid tumors seen in children and adolescents. The goal is to identify approved drugs with previously unrecognized anticancer properties that has the potential to reveal new mechanisms and biological processes involved in carcinogenesis or drug resistance. We employed a titration-based paradigm (quantitative high-throughput screening or qHTS), where all compounds were tested at multiple concentrations for their effect on cell viability. Concentration-response curves (CRCs) were derived directly from the primary screen, and both potency and efficacy values were used to identify compounds with robust bioactivity profiles. We screened the NIH Chemical Genomics Center (NCGC) Pharmaceutical Collection (NPC) and Mechanism Interrogation Plate (MIPE) small molecule collections of approved and investigational compounds against these cell lines; and measured metabolically active cells after 48 hours of compound treatment as a proxy for cell viability.
# Assay Submitter: Nathalia J. Martinez, National Center for Advancing Translational Sciences, National Institutes of Health, Rockville, MD, USA; email: natalia.martinez@nih.gov
# [1] Shen, M et al. Quantitative high-throughput phenotypic screening of pediatric cancer cell lines identifies multiple opportunities for drug repurposing. Oncotarget 2017 Dec 19;9(4):4758-4772. PMID 29435139.
# The cells were obtained from University of North Carolina (UNC), Pediatric Preclinical Testing Program (PPT), and Coriell Institute (CI).
# qHTS cell viability assay:
# Cells were assayed in growth media at a density of 500-1,000 cells/well. Five microliters of cells were dispensed into 1,536-well, white, solid-bottom, TC-treated plates (Greiner Bio One) using a multidrop dispenser and incubated at 37 degrees C, 5% CO2, under a humidified atmosphere for 5 hours. Twenty-three nanoliters of compounds and controls (neutral control DMSO or positive control bortezomib at final concentration of 2.3 µM) were subsequently transferred by Kalypsys pintool. For primary screens, the MIPE collection was tested at 11-point dilutions (final concentrations range from 0.78 nM to 46 µM) and the NPC collection at 8-point dilutions (final concentrations range from 0.59 nM to 46 µM). Compounds tested in follow-up screens were assayed at 11-point dilutions. Cells were incubated for 48 hours, followed by addition of 3 µL of CellTiter-Glo (Promega). After a 15 min incubation at room temperature, samples were analyzed for luminescence intensity using a ViewLux High-throughput CCD imager equipped with clear filters.
# Potency is the fitted concentration of half-maximal effect.
Structure (SMILES),Potency,"activity change, negative = cytotoxic"
Cc1ccc(C2=Nc3ccc(Cl)cc3OC2)cc1,inactive,
N#Cc1c(N(CC(=O)O)CC(=O)O)sc(C(=O)O)c1CC(=O)O,inactive,
CC[C@@H]([C@H](C)O)n1ncn(-c2ccc(N3CCN(c4ccc(OCC5CO[C@@](Cn6cncn6)(c6ccc(F)cc6F)C5)cc4)CC3)cc2)c1=O (stereo not given in full),inactive,
CNC1[C@H](O)C(O[C@@H]2C(O)C(O[C@H]3O[C@H]([C@@H](C)NC)CC[C@H]3N)[C@@H](N)C[C@H]2N)OC[C@]1(C)O (stereo not given in full),inactive,
CN[C@H]1[C@@H](O[C@@H]2[C@H](O[C@@H]3[C@@H](O)[C@@H](O)[C@@H](N=C(N)N)[C@@H](O)[C@@H]3N=C(N)N)O[C@H](C)[C@@]2(O)C=O)O[C@@H](CO)[C@@H](O)[C@H]1O,,13% [at 9.22 µM]
O=C1C(CCC(O)c2ccc(F)cc2)C(c2ccc(O)cc2)N1c1ccc(F)cc1 (stereo not given),inactive,
C=C[C@@H]1CN2CCC1C[C@@H]2C(O)c1ccnc2ccc(OC)cc12 (stereo not given in full),inactive,
CN[C@@H](C)[C@H]1[C@H](O)C[C@@]2(C)[C@@H]3CC[C@H]4C(C)(C)[C@@H](NC)CC[C@@]45C[C@@]35CC[C@]12C,inactive,
CCOC(=O)N1c2ccc(C(F)(F)F)cc2[C@@H](N(Cc2cc(C(F)(F)F)cc(C(F)(F)F)c2)C(=O)OC)C[C@H]1CC,inactive,
O=S(=O)(O)c1ccc2cc(N=Nc3cc(S(=O)(=O)O)c4cccnc4c3O)ccc2c1,inactive,
COc1ccc(-c2nc3ccc(C4=NNC(=O)CC4C)cc3[nH]2)cc1 (stereo not given),inactive,
CCN(CCO)CCCOc1ccc2c(Nc3cc(CC(=O)Nc4cccc(F)c4)[nH]n3)ncnc2c1,inactive,
COc1ccc(-c2oc3c(CC=C(C)C)c(O)cc(O)c3c(=O)c2O)cc1,inactive,
CC=C(C(=CC)c1ccc(O)cc1)c1ccc(O)cc1,inactive,
CC(C)=CCCC(C)=CCCC(C)=CCCC(C)=CCCC(C)=CCCC(C)=CCCC(C)=CCCC(C)=CCCC(C)=CCO,inactive,
OCCn1cc(-c2ccc3c(c2)CCC3=NO)c(-c2ccncc2)n1,inactive,
CN(C)c1ccc(-c2nc3ncc(Cl)c(N4CCN(CC(=O)Nc5nccs5)CC4)c3[nH]2)cc1,inactive,
O=C1NC(=O)C(c2cnc3ccccn23)=C1c1cn2c3c(cccc13)CN(C(=O)N1CCOCC1)CC2,inactive,
OC[C@H]1O[C@@H](O[C@H]2[C@@H](O)[C@@](O)(CO)O[C@@H]2CO)[C@H](O)[C@@H](O)[C@@H]1O,inactive,
Cc1cc(OCCCS(C)(=O)=O)cc(C)c1-c1cccc(COc2ccc3c(c2)OC[C@H]3CC(=O)O)c1,inactive,

Structure (SMILES),Potency,"activity change, negative = cytotoxic"
CC=C1C2C=C(C)CC1(N)c1ccc(=O)[nH]c1C2 (stereo not given),inactive,
O=C(Nc1cccc(Cl)c1)Nc1ncc(CCNc2ncnc3ccsc23)s1,inactive,
O=C(c1ccc(C=Cc2n[nH]c3ccccc23)cc1)N1CCNCC1,inactive,
Cn1cc(-c2ccc3nnc(Sc4ccc5ncccc5c4)n3n2)cn1,inactive,
CN1CCC(COc2cnc(-c3cccc(Cn4nc(-c5cccc(C#N)c5)ccc4=O)c3)nc2)CC1,inactive,
COc1ccc(C=CC(=O)Nc2ccccc2C(=O)O)cc1OC,inactive,
Nc1ccc(-c2ccc3ncc4ccc(=O)n(-c5cccc(C(F)(F)F)c5)c4c3c2)cn1,1480 nM (active),
CC[C@H]1OC(=O)[C@H](C)[C@@H](O[C@H]2C[C@@](C)(OC)[C@@H](O)[C@H](C)O2)[C@H](C)[C@@H](O[C@@H]2O[C@H](C)C[C@H](N(C)C)[C@H]2O)[C@](C)(O)C[C@H](C)C(=NOCOCCOC)[C@H](C)[C@@H](O)[C@]1(C)O,inactive,
Cc1cc2c(cc1C1(c3ccc(C(=O)O)cn3)CC1)C(C)(C)CCC2(C)C,inactive,
CN[C@@H]1CN(c2ccc3c(=O)c(C(=O)O)cn(-c4nccs4)c3n2)C[C@@H]1OC,inactive,
COc1ccc(CCN(C)CCCOc2ccc(S(=O)(=O)c3[nH]c4ccccc4c3C(C)C)cc2)cc1OC,inactive,
O=C(CC12CC3CC(CC(C3)C1)C2)Nc1cccc2nc(NCCNCCO)ccc12,inactive,
Cc1csc(-c2nnc(Nc3ccc(Oc4ncccc4-c4ccnc(N)n4)cc3)c3ccccc23)c1,inactive,
CC1(C)C(N(O)C(=O)Nc2ccc(Cl)cc2)N(c2ccc(Cl)cc2)C(=O)N1CC(=O)NN=CC=Cc1ccc([N+](=O)[O-])o1 (stereo not given),inactive,
O=C(NCCCCN1CCOCC1)c1cc2ccccc2o1,inactive,
CN(C)N=Nc1nc[nH]c1C(N)=O,inactive,
O=c1cc(-c2ccc(O)c(O)c2)oc2cc(O)cc(O)c12,inactive,
NC[C@H]1O[C@H](O[C@@H]2[C@@H](O)[C@@H](O[C@H]3O[C@H](CO)[C@@H](O)[C@H](N)[C@@H]3O)[C@H](N)C[C@@H]2N)[C@H](O)[C@@H](O)[C@H]1O,inactive,
C[C@]12C=CC(=O)C=C1CC[C@@H]1[C@@H]2[C@@H](O)C[C@@]2(C)[C@@H]1CC[C@]2(O)C(=O)CO,inactive,
CN(C)CCOc1cc(-c2cn[nH]c2)ccc1NC(=O)C1COc2ccccc2O1 (stereo not given),inactive,
